This passage reports growth results from PubChem BioAssay (NCI).

SMILES strings stand for the structures. This is part of a sample that, as a whole, favours compounds with a hit. Of some 83,000 tested, about 20% had one in any assay.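 96-well plates, one dose, 48 hours. Percent growth reported; active if below 10.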 Unmarked numbers belong to inactive results. Calls of active or inactive are those of the source.

Among the test systems are T-47D breast; BT-549 breast; MDA-MB-435 melanoma; SW-620 colon; MCF7 breast; HCT-116 colon; HCC-2998 colon; KM12 colon.
Test in all cases: NCI-60 one-dose screen, 48 h (100 = growth as untreated, 0 = no growth, -100 = all killed)
Conditions in all cases: 10 µM unless noted

Take `CN1CCN(CCCNc2nccc(-c3c(-c4ccc(F)c(O)c4)nc4sccn34)n2)S1(=O)=O`: the growth with T-47D breast was 90.1%; in the test on BT-549 breast, 128%; in the test with MDA-MB-435 melanoma, 40.8%; with SW-620 colon, 112%; in the test on MCF7 breast it was 85%; with HCT-116 colon it was 75.9%. Also, the growth in the test on HCC-2998 colon was 108%; in the test on KM12 colon it was 94.3%.

As for `C(=N\Nc1ncc(-c2cc3cc4c(cc3o2)OCO4)s1)/c1c[nH]c2ccccc12`, the growth in the test on T-47D breast is -3.93% (active); in the test on BT-549 breast it was -56.9% (active); in the test on MDA-MB-435 melanoma, -31.6% (active); with SW-620 colon it was -33.9% (active); in the test with MCF7 breast, -0.831% (active); in the test with HCT-116 colon, -1.24% (active). The growth in the test with HCC-2998 colon is -3.45% (active); with KM12 colon it was -29.8% (active).

For the compound `CC(=O)[C@@H]1CC[C@]2(C(=O)n3ccnc3)CC[C@]3(C)[C@H](CC[C@@H]4[C@@]5(C)Cc6c([nH]c7ccccc67)C(C)(C)[C@@H]5CC[C@]43C)[C@@H]12`, the growth was 78% with T-47D breast; 99.1% in the test on BT-549 breast; 101% with MDA-MB-435 melanoma; 90.8% in the test on SW-620 colon; 71.9% in the test with MCF7 breast; 83.9% in the test with HCT-116 colon. The growth with HCC-2998 colon was 109%; in the test with KM12 colon it was 84.2%.

For `COc1cc(COC(=O)CCCCC[P+](c2ccccc2)(c2ccccc2)c2ccccc2)c(OC)c2c1OCO2`, the growth is 14.7% in the test on T-47D breast; 55.5% with BT-549 breast; 41.8% in the test with MDA-MB-435 melanoma; 58% in the test with SW-620 colon; 47.7% with MCF7 breast; 33.2% in the test with HCT-116 colon. In addition, the results for the growth in the test on HCC-2998 colon and with KM12 colon were 64.9% and 36.1%, respectively.

For `COc1cc(/C=C2\C(=O)N(Cc3ccc(Cl)cc3)c3ccccc32)cc(OC)c1OC`, the growth in the test on T-47D breast was 32.1%; in the test with BT-549 breast, 9.56% (active); in the test on MDA-MB-435 melanoma, 28.2%; in the test with SW-620 colon, -29.7% (active); in the test on MCF7 breast, 8.81% (active); in the test on HCT-116 colon, -23.4% (active). Also, the growth in the test on HCC-2998 colon is -28.5% (active); in the test on KM12 colon it was 15.5%.

Consider `CCOC(=O)Oc1c(OC)cc(C(=O)O[C@@H]2C[C@@H]3CN4CCc5c([nH]c6cc(OC)ccc56)[C@H]4C[C@@H]3[C@H](C(=O)OC)[C@H]2OC)cc1OC`, for which the growth with T-47D breast is 38.6%; with BT-549 breast, 77.5%; in the test with MDA-MB-435 melanoma it was 70.9%; in the test with SW-620 colon, 48.4%; in the test with MCF7 breast, 83.8%; in the test on HCT-116 colon, 1.57% (active). Further, the growth in the test on HCC-2998 colon is 68.7%; in the test with KM12 colon it was 39.8%.

In the case of `O=C(Nc1sc2c(c1C(=O)O)CCCC2)c1cccc(C(F)(F)F)c1`, the growth in the test with T-47D breast is 73.4%; with BT-549 breast, 93.1%; with MDA-MB-435 melanoma, 86.2%; with SW-620 colon, 90.6%; in the test on MCF7 breast it was 63.5%; with HCT-116 colon, 80.2%. The results for the growth in the test with HCC-2998 colon and in the test with KM12 colon were 101% and 89.9%, respectively.

Turning to `Fc1cc(C2=NNC(c3ccc[nH]3)C2)ccc1-n1ccc(C(F)(F)F)n1` (stereo not drawn), the growth is 76.7% with T-47D breast; 92.3% in the test on BT-549 breast; 98.7% with MDA-MB-435 melanoma; 98.8% with SW-620 colon; 83.3% in the test on MCF7 breast; 98.7% with HCT-116 colon. Also, the figures for the growth in the test with HCC-2998 colon and in the test with KM12 colon were 104% and 65.6%, respectively.

`COc1ccc(/C=C/C(=O)c2ccc(Nc3ncnc4ccccc34)cc2)cc1OC`: the growth with T-47D breast is 78.6%; with BT-549 breast, 56.3%; with MDA-MB-435 melanoma, 7.77% (active); in the test on SW-620 colon it was 27.5%; with MCF7 breast, 16.1%; in the test with HCT-116 colon it was 9.59% (active). Besides, the growth in the test on HCC-2998 colon is 29.9%; with KM12 colon it was 16.3%.

On to `NC(=S)N/N=C/c1ccc(OC(=O)COc2cc(Cl)c(Cl)cc2Cl)cn1`, for which the growth in the test with T-47D breast is 49.3%; with BT-549 breast, 64.3%; in the test with MDA-MB-435 melanoma it was 71.7%; in the test on SW-620 colon, 59.6%; with MCF7 breast it was 28.5%; in the test with HCT-116 colon it was 67.9%. Besides, the values for the growth in the test with HCC-2998 colon and in the test with KM12 colon were 63.7% and 70.9%, respectively.

As to `CN(C)C(C(N)=O)c1ccc(Cl)cc1` (stereo not drawn), the growth with T-47D breast is 102%; with BT-549 breast it was 100%; in the test with MDA-MB-435 melanoma, 101%; in the test with SW-620 colon, 104%; in the test on MCF7 breast, 106%; in the test with HCT-116 colon, 94.9%. For the same compound, the growth with HCC-2998 colon and with KM12 colon was 102% throughout.

With `COc1ccc(C2CC(c3cccc(Nc4ccncc4)c3)=NN2c2cc(Cl)cc(Cl)c2)cc1` (stereo not drawn), the growth in the test with T-47D breast is 73.8%; in the test with BT-549 breast, 109%; with MDA-MB-435 melanoma, -77.1% (active); in the test on SW-620 colon it was -87.5% (active); with MCF7 breast, -31.7% (active); in the test on HCT-116 colon, 83.9%. The growth in the test on HCC-2998 colon was -46.5% (active); with KM12 colon, -80% (active).

Consider `Clc1ccc(C2CC(c3cccc(Nc4ccncc4)c3)=NN2c2ccccc2)cc1` (stereo not drawn), for which the growth in the test with T-47D breast was 58.6%; in the test on BT-549 breast, -75.9% (active); with MDA-MB-435 melanoma, -46.1% (active); in the test on SW-620 colon, -79.8% (active); in the test on MCF7 breast, 4.93% (active); in the test with HCT-116 colon, -79.6% (active). In addition, the growth with HCC-2998 colon was -31.5% (active); with KM12 colon, -7.31% (active).

Take `CC(=O)OCC(=O)C1(O)C(C)CC2C3C=C(C)C4=Cc5c(cnn5-c5ccccc5)CC4(C)C3C(O)CC21C` (stereo not drawn): the growth in the test with T-47D breast was 40.4%; in the test with BT-549 breast, 21.5%; with MDA-MB-435 melanoma, 33.7%; in the test on SW-620 colon, -30% (active); in the test with MCF7 breast, 12.8%; in the test on HCT-116 colon, 3.77% (active). In addition, the growth in the test with HCC-2998 colon is 13.5%; with KM12 colon, -28.7% (active).

Regarding `O=c1[nH]nc(-c2ccc(Cl)cc2)cc1Cc1cccc([N+](=O)[O-])c1`, the growth is 85.2% with T-47D breast; 133% in the test on BT-549 breast; 112% in the test on MDA-MB-435 melanoma; 101% in the test on SW-620 colon; 84.8% in the test with MCF7 breast; 100% in the test on HCT-116 colon. Further, the growth in the test with HCC-2998 colon was 130%; in the test on KM12 colon it was 93.3%.

On to `COc1ccccc1/C=N/NC1=NC2C(N1)N(C)C(=O)N2C` (stereo not drawn), for which the growth in the test on T-47D breast is 101%; with BT-549 breast, 101%; in the test on MDA-MB-435 melanoma, 103%; with SW-620 colon, 99.3%; in the test with MCF7 breast it was 99.7%; with HCT-116 colon, 107%. Further, the growth with HCC-2998 colon is 101%; in the test with KM12 colon, 105%.
